Source: PubChem
NS1 function inh: inhibitors of influenza NS1 protein function | Potency, µM (series often up to 46.1 µM) | actives 0.4% (n = 270,000); calls by dose curve; further: actives are rising curves; nearly all actives have a fitted effect of over 50% in size
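A cell-based growth assay was used: compounds that relieve NS1-induced slow growth of budding yeast raise OD600. Assay medium was yeast nitrogen base with ammonium sulphate and -URA supplement, pH 6.0, with 2% galactose.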
AmpC detergent: blocks E. coli AmpC beta-lactamase in detergent assay | actives 0.041% (n = 370,000) | AmpC hydrolysis of nitrocefin, absorbance 480 nm, 0.01% Triton | Potency, µM (doses to about 114 µM), most hits filed as inhibitors | P00811 | AID 485294; further: nearly all actives have a fitted effect of over 25% in size
Target sequence (P00811 whole entry, looked up): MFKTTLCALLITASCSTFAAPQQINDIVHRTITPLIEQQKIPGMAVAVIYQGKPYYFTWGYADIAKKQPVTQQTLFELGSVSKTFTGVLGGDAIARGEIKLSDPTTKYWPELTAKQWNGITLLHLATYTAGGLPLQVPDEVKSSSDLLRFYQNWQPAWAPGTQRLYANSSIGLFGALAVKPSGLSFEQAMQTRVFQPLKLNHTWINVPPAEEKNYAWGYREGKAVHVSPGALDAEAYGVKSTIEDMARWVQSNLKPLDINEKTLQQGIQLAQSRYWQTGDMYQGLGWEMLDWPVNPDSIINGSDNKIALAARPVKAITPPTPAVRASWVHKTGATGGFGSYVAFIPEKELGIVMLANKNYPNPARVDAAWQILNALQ
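20 mM phosphate pH 7.0 + 0.01% (detergent screen) or 0.0001% Triton X-100; 5.3 nM AmpC reagent; cpd preinc 15 min RT; nitrocefin (800 uM stock) to start; A480 q20 s × 4 min; Activity was normalised to no-enzyme and no-compound control wells.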
Shiga toxin inh: Shiga toxin inhibition; Vero cells, Shiga toxin protein synthesis inhibition reporter; inhibition, % at 38.7 µM; actives 9.2% (n = 290,000); AID 2315; in the data active means inhibition mostly above about 28%, no sharp cut-off; inactive means mostly below about 43%
Cycloheximide cs: counter-screen hit for Shiga toxin inhibitors, cycloheximide | cell reporter, cycloheximide protein synthesis inhibition counterscreen | max response, % | actives 12% (n = 300,000); in the data active means max response mostly above about 13%, no sharp cut-off; inactive means mostly below about 14%; further: read at 38.3 µM for the half of the compounds with a filed dose
AmpC no deterg: blocks E. coli AmpC beta-lactamase in detergent-free assay. P00811. AmpC nitrocefin hydrolysis, absorbance 480 nm, 0.0001% Triton. Potency, µM (titrated, usually from 57.1 µM), most hits filed as inhibitors. actives 0.52% (n = 330,000); further: nearly all actives have a fitted effect of over 20% in size
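20 mM phosphate pH 7.0 + 0.01% (detergent screen) or 0.0001% Triton X-100; 5.3 nM AmpC reagent; cpd preinc 15 min RT; nitrocefin (800 uM stock) to start; A480 q20 s × 4 min; Activity was normalised to no-enzyme and no-compound control wells.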
Each line names hits and unclear results; the compound was inactive in the other large screens. The entries come from a sample that favours hits as a whole. Unless noted, the call rests on the fitted dose curve; in most records, active means well fitted curve in the direction sought with a large enough effect; inconclusive means small, poorly fitted or top-dose-only effect, or another doubt; inactive means no such curve, though single readings can be large; an effect the other way counts as inactive or inconclusive.

Cc1ccc(CNc2ncc(-c3ccccc3)n2C)o1	Cycloheximide cs 25
Cc1nc2c(cc1C#N)C(=O)c1ccccc1-2	none
Cc1nn(C)cc1CN(C)C(=O)CCc1nnc(CCC2CCCCC2)o1	Cycloheximide cs 11
O=C(NCc1cccnc1)c1cn(-c2ccccc2)nc1-c1ccccc1	Cycloheximide cs 21 (no result: NS1 function inh)
CCc1ccc(-c2nc(CN3CCCC(C(=O)N4CCN(c5cc(Cl)ccc5C)CC4)C3)c(C)o2)cc1 (stereo unspecified)	none (no result: NS1 function inh, Shiga toxin inh, Cycloheximide cs, AmpC no deterg)
Cc1cc(/C=C(\C#N)C(=O)NCc2ccco2)c(C)n1C1CCCC1	Shiga toxin inh 85, Cycloheximide cs 51
Cc1c(Cl)cccc1NC(=O)c1ccc(C(=O)Nc2cccc(Cl)c2C)cc1	none (no result: NS1 function inh, Shiga toxin inh, Cycloheximide cs, AmpC no deterg)
Cc1cc(C)n2nc(CNS(=O)(=O)c3ccccc3)nc2n1	none (no result: NS1 function inh, Shiga toxin inh, Cycloheximide cs, AmpC no deterg)
Cc1ncoc1C(=O)N1CCCC(N2CCN(c3ccccc3F)CC2)C1 (stereo unspecified)	none
CCCOc1ccc(CC2CCC(=O)NC2=O)cc1 (stereo unspecified)	none
Cc1ccc(Cn2c(=O)n(CCc3ccccc3)c(=O)c3sc4ccccc4c32)cc1	none (no result: NS1 function inh, Shiga toxin inh, Cycloheximide cs, AmpC no deterg)
NC(=O)NCCCC(=O)OCC(=O)c1ccc2ccccc2c1	Cycloheximide cs 21 (no result: NS1 function inh)
NC(=O)C1(c2ccccc2)OC1c1ccccc1 (stereo unspecified)	none (no result: NS1 function inh, Shiga toxin inh, Cycloheximide cs)
COc1ccc(C(=O)Nn2c(SCc3ccc([N+](=O)[O-])cc3)nc3ccccc3c2=O)cc1	NS1 function inh inconclusive, Shiga toxin inh 82, Cycloheximide cs 25
Cc1cn(C)c(CC(=O)NCc2ccc(F)cc2)c1C(=O)O	none (no result: NS1 function inh, Shiga toxin inh, Cycloheximide cs, AmpC no deterg)
Fc1ccc(-c2noc3ncnc(NC4CCCCC4)c23)cc1	none (no result: NS1 function inh, Shiga toxin inh, Cycloheximide cs, AmpC no deterg)
O=C(CCC1CCCC1)Nc1ccc(Br)cn1	AmpC detergent inconclusive, Shiga toxin inh 89, Cycloheximide cs 18
COc1cc(OC)c(C2CC(=O)N3CN(c4ccccc4C)CSC3=C2C#N)cc1OC (stereo unspecified)	NS1 function inh 4µM
COc1ccc(C(=O)Cn2nnc(-c3ccccc3NC(=O)C3CC3)n2)cc1	AmpC detergent inconclusive, Cycloheximide cs 18
Cc1ccc(C)c(-n2ccnc2SCC(=O)c2c(N)n(C3CC3)c(=O)[nH]c2=O)c1	none (no result: NS1 function inh, Shiga toxin inh, Cycloheximide cs)
COC(=O)c1sccc1NC(=O)Nc1cccc(F)c1	AmpC detergent inconclusive, Cycloheximide cs 9.4 (no result: NS1 function inh)
O=C(CNc1cccc(S(=O)(=O)N2CCCC2)c1)Nc1cccc(C(F)(F)F)c1	none (no result: NS1 function inh, AmpC detergent, Shiga toxin inh, Cycloheximide cs)
Cc1c(N=C/C=C/c2ccccc2)cnn1C	Cycloheximide cs 23.0
CCN1CCc2c(sc(NC(=O)c3cc4ccccc4cc3OC)c2C(N)=O)C1	none
CCCn1nnc(NC(=S)NC(=O)/C=C/c2ccco2)n1	none
Cc1ccc2c(COC(=O)CNC(=O)c3ccccc3)cc(=O)oc2c1	Cycloheximide cs 36
CNCCOc1ccccc1OC(C)C	none
COc1ccc(S(=O)(=O)N2CCCCCC2)cc1NC(=O)c1ccccc1	none
Cc1ccc(-c2noc(CNS(=O)(=O)c3ccc(F)cc3)n2)cc1	none (no result: NS1 function inh, Shiga toxin inh, Cycloheximide cs, AmpC no deterg)
O=C(N/N=C/c1ccc(F)cc1)c1ccc(Br)cc1	none
O=C(NCCc1ccccc1)c1ccc(Cl)c([N+](=O)[O-])c1	AmpC detergent inconclusive, Shiga toxin inh 135.9, Cycloheximide cs 64.4
Cc1ccc(C(=O)NCCc2cccs2)cc1	none
CC(C)N(Cc1cc2ccccc2[nH]c1=O)C(=O)c1cccnc1	AmpC detergent inconclusive
O=c1c2[nH]c3ccccc3c2ncn1C1CCCCC1	AmpC detergent inconclusive, Cycloheximide cs 26
Cc1nc(-c2ccccc2)sc1-c1ccn[nH]1	Shiga toxin inh 69, Cycloheximide cs 28 (no result: NS1 function inh)
COc1ccc(CCNC(=O)c2ccc(Cn3c(=O)c4ccccc4n(Cc4cccc(F)c4)c3=O)cc2)cc1OC	none (no result: NS1 function inh, Shiga toxin inh, Cycloheximide cs, AmpC no deterg)
Cc1cc(C(=O)CSc2n[nH]c(N)n2)c(C)n1-c1ccc2c(c1)OCO2	Cycloheximide cs 10
O=C(O)/C=C/c1ccc([N+](=O)[O-])o1	none (no result: NS1 function inh)
Cc1occc1-c1nnc(SCC(=O)Nc2ccccn2)o1	Shiga toxin inh 38, Cycloheximide cs 17 (no result: NS1 function inh)
Cc1cc(C)nc(SCc2c(F)cccc2Cl)n1	none
CC(C)(C)c1cc(N2CCOCC2)n2ncc(-c3ccccc3)c2n1	none
CCc1ccc(NC(=O)c2cc(-c3cccs3)on2)cc1	Shiga toxin inh 100.0, Cycloheximide cs 38.4 (no result: NS1 function inh)
O=C(Nc1cc(Cl)ccc1Cl)c1ccc(-c2ccccc2)cc1	Cycloheximide cs 17
Cc1cc(/C=C(/C#N)c2cccc(Cl)c2)c(C)n1C	Cycloheximide cs 19
CCc1ccc(N2CC(C(=O)Nc3ccc4c(c3)OCCO4)CC2=O)cc1 (stereo unspecified)	Shiga toxin inh 82, Cycloheximide cs 31
CCCC(=O)c1ccc(N2CCN(C(=O)c3ccccc3)CC2)c(F)c1	none
COc1ccc2nc(N=Nc3ccc(N(C)C)cc3)sc2c1	Shiga toxin inh 126, Cycloheximide cs 31
Cc1cccc(Cn2nc(C(C)(C)C)cc2C(=O)Nc2ccc(F)cc2)c1	Cycloheximide cs 18
Cc1ccc(CSc2nc3ccccc3c(=O)n2Cc2ccco2)cc1	Shiga toxin inh 63
Cn1cnnc1SC(C(=O)Nc1cccc(C(F)(F)F)c1)c1ccccc1 (stereo unspecified)	none
Cc1ccc(C(=O)Nc2ccc3c(c2)ncn3C)cc1	AmpC detergent inconclusive, Shiga toxin inh 112.1, Cycloheximide cs 25.8
CC(C)(C)C(=O)NC(=O)Nc1ccccc1C(F)(F)F	Cycloheximide cs 11
O=C(c1cc2ccccc2oc1=O)N(Cc1ccco1)Cc1cccs1	AmpC detergent inconclusive, Cycloheximide cs 17
O=C(c1cnc2ccc3ccccc3c2c1)c1cc(F)ccc1O	Shiga toxin inh 69, Cycloheximide cs 46
Cc1cc(=O)[nH]c(SCCOc2ccc(OC(C)C)cc2)n1	Shiga toxin inh 46.9, Cycloheximide cs 31.1
CCN1C(=O)N(S(=O)(=O)C(F)(F)F)[C@@H](c2ccccc2)C(C(=O)OC)=C1C	none
O=S(=O)(NCc1nc(-c2ccccc2)no1)c1ccc(F)cc1	none
CCOC(=O)c1sc(=NC(=O)c2ccccc2)n(C)c1C	Shiga toxin inh 90, Cycloheximide cs 36 (no result: NS1 function inh)
COc1ccc(NC(=O)CN2CCN(Cc3ccccc3)S2(=O)=O)c(OC)c1	none (no result: NS1 function inh, Shiga toxin inh, Cycloheximide cs, AmpC no deterg)
COc1cccc(CCNC(=O)c2ccc(C#N)cc2)c1	Shiga toxin inh 38.2, Cycloheximide cs 20.9
O=C(O)CCc1ccc(-c2ccc(Cl)cc2)o1	none
Fc1ccc(-c2csc(N3CCSCC3)n2)cc1	Shiga toxin inh 98, Cycloheximide cs 32 (no result: NS1 function inh)
Cc1cc(/C=C(\C#N)C(=O)NCc2ccco2)c(C)n1-c1cccnc1	Shiga toxin inh 72, Cycloheximide cs 38
COc1ccc(C(=O)N/N=C(/C)c2cccc(NC(=O)c3ccccc3F)c2)cc1	none
CC(C)(C)N/C=C(\C#N)S(=O)(=O)c1ccc(Br)cc1	none
CCOC(=O)[C@@H]1[C@H]2COc3ccccc3[C@@H]2N2C(=O)N(c3cccc(C)c3)C(=O)[C@]12C	AmpC detergent inconclusive
COc1ccc(CC(=O)NCc2csc(-c3cccs3)n2)cc1OC	none
